Potency and affinity values are given separately. Calls of active or inactive are those of the source.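 The calls were made as follows: active = Loss of cell signal with fitted half-effect dose at or below twice the top valid tested dose; inconclusive = Poor fit, or flat fit from -70 to -30 percent; inactive = Half-effect above limit, rising signal, or flat within 30 percent.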

This assay in a line: HEK293T cell cytotoxicity, dose response, cytotoxicity control for HIV Vif inhibitor project, cherry-picks (AID 652208). To be noted: HEK293T viability, CellTiter-Glo luminescence, 24 h; series mostly up to 26 µM.
Regarding `N#Cc1c(-c2ccccc2)cc(C2CC2)nc1SCC(=O)c1cccs1`, the call was inactive.
With `O=C(C1COc2ccccc2O1)N1CCN(Cc2ccc3c(c2)OCO3)CC1` (configuration not stated) the entry was “inactive”; with `COc1ccc(-c2cc(C(=O)Nc3ccc4c(c3)OCO4)no2)cc1`, “inactive”; with `CSc1ccc(CN(C)CC(=O)NCCc2ccccc2)cc1`, “inactive”.
For `Cc1c(NC(=O)CC(O)(C(F)(F)F)C(F)(F)F)c(=O)n(-c2ccccc2)n1C`, the call was inactive.
Regarding `CCc1cccc2cc3c(N)c(C(=O)Nc4ccc(S(=O)(=O)N5CCCC5)cc4)sc3nc12`, the compound was classed as inactive.
Turning to `CCOc1ccc(C(C)=O)cc1COC(=O)c1cc([N+](=O)[O-])ccc1N1CCOCC1`, the result was inactive.
`CC(C)C(=O)N=C1SC2CS(=O)(=O)CC2N1Cc1ccccc1` (configuration not stated): the compound was called inactive.
With `COc1cc(C(=O)NCCc2cn3ccc(C)cc3n2)cc(OC)c1OC` the entry was “inactive”.
The entry for `COc1ccc(-c2csc(-c3cccnc3)n2)cc1C` is “inactive”; for `CCCn1c(=O)c(C(=O)Nc2ncccc2O)c(O)c2ccccc21` it is “inactive”.
The entry for `Cc1cccc(Nc2nc(-c3ccc(O)c(O)c3)cs2)n1` is “inactive”; for `CCN(CC)C(=O)c1sc2nc(-c3cccs3)cc(-c3cccs3)c2c1N` it is “inactive”; for `Cc1nnc2ccc(-c3ccc(NS(=O)(=O)c4ccc(F)cc4F)cc3)nn12` it is “inactive”.
Turning to `CC(C)(C)NC(=O)CN(Cc1ccc(F)cc1)C(=O)Cn1nnc(-c2ccc(F)cc2)n1`, the result was inactive.
The entry for `CC(C)CN1C(=O)C(=O)N(CC(=O)c2ccc3c(c2)OCO3)C1=O` is “inactive”; for `CCCCn1c(-c2ccncc2)nc2c1c(=O)[nH]c(=O)n2CC(C)C` it is “inactive”; for `COc1ccc(CN(C(=O)Cn2nnc(-c3ccc(C)o3)n2)C(C(=O)NCC2CCCO2)c2ccco2)cc1` (configuration not stated) it is “inactive”.
Regarding `Cc1ccc(NC(=O)Cn2ncn3c(cc4ccccc43)c2=O)c(C)c1`, the compound was classed as inactive.
The entry for `COc1ccc(C(=O)c2sc3nc(C)cc(-c4cccs4)c3c2N)cc1OC` is “inactive”; for `COc1cc(/C=C/C(=O)O)ccc1S(=O)(=O)N1CCCc2ccccc21` it is “inactive”; for `CCOc1ccc(S(=O)(=O)NCc2ccccn2)cc1NC(=O)c1ccccc1` it is “inactive”.
With `CC(=O)Nc1ccc(-c2ccnc3c2CC(C(=O)NCc2ccccc2)O3)cc1` (configuration not stated) the entry was “inactive”.
As for `COc1cc(-c2cc(=O)c3c(O)c(OC)c(OC)c(O)c3o2)ccc1O`, the compound was called inactive.
Take `CCC(C)C(=O)Nn1c(C2CC2)nc2cc(OC)c(OC)cc2c1=O` (configuration not stated): the compound was classed as inactive.
The entry for `Cc1cccc2cc(COC(=O)c3ccco3)c(=O)[nH]c12` is “inactive”; for `CC(C)CCNC(=O)CCc1nnc(COc2ccccc2)o1` it is “inactive”.
The entry for `CN(C)c1ccc(C(=O)c2ccc(N(C)C)c3ccccc23)cc1` is “inactive”; for `CCc1nn(-c2cc(Oc3cccc4ccccc34)nc(-c3ccccc3)n2)c(N)c1C#N` it is “inactive”.
Take `COc1cc(-c2cnc3c(NC=O)cc(-c4cccc(NC(C)=O)c4)cn23)cc(OC)c1OC`: the compound was called inactive.
With `CCOC(=O)C1(Cc2ccccc2)CCN(Cc2csc(C(C)=O)c2)CC1` the entry was “inactive”; with `CN(C)c1ccc(/C=C2\SC(N3CCCCC3)=NC2=O)cc1`, “inactive”.
With `CN(C)C(=O)c1cc(Br)ccc1Cl` the entry was “inactive”; with `O=C(CCc1ccccc1)Nc1ccccc1`, “inactive”.
`CCN(CC)c1ccc2cc(-c3nnc(-c4ccccc4)o3)c(=O)oc2c1`: the result was inactive.
With `N#CC(C(=O)NCCc1ccccc1)c1nc2ccccc2nc1N1CCOCC1` (configuration not stated) the entry was “inactive”; with `CCOc1ccc(NC(=O)CN(C)C(=O)c2cc(S(=O)(=O)N3CCCCC3)ccc2Cl)cc1OCC`, “inactive”.

Source of the values: PubChem BioAssay AID652208 (Broad Institute, 2013).
